Results on 23 compounds are retold here after PubChem BioAssay.

Test [1] is described as follows: viability loss with induced miR-34 in A549 – imaging, A549 dox-inducible miR-34, nuclei and caspase counts, primary screen (AID 1347080). Also: test concentration not given here. The settings on record: A549 miR-34 inducible, Hoechst nuclei count, 48 h.
The nature of test [2]: MELAS cybrid and Rieske KO viability enhancers – cell-based, MELAS cybrids, Rieske KO mouse fibroblasts, CellTiter-Glo, primary screen (AID 1508586;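 active = mean z-score across replicates of 1.96 or higher in either the MELAS or the Rieske mutant cell line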;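 also: test concentration not given here; z relative to plate mean and SD of compound and empty wells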). Conditions: low glucose.
A short description of test [3]: galactose survival enhancers in mitochondrial complex I cybrids – cell-based, galactose medium, ATP luminescence, primary screen (AID 1645843;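 active = z-score of at least 1.8 in each of two replicates, scored against plate mean and spread of sample wells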;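 also: positive z means more ATP and so rescue of galactose-driven cybrid death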). Conditions: complex I mutant cybrid cells, 72 h, stronger effect = higher value.
[4] abbreviates: stronger effect = lower value, cell number ratio, induced over uninduced.
The mark [5] stands for this setting: measured here: relative caspase fold change +Dox/-Dox.
Where [6] appears, read: measured here: total cells with miR-34 induction, stronger effect = lower value.
The mark [7] stands for this setting: measured here: total cells without miR-34 induction.
[8] abbreviates: MELAS cybrid survival, CellTiter-Glo 48 h, stronger effect = higher value.
Setting [9] is: Rieske KO mouse fibroblast survival, CellTiter-Glo 72 h.

Values joined by “and” are separate entries in the source; they are usually repeats but may differ in a detail not shown here. Identical values can stand only once. Active and inactive are the calls of the source.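 The calls were made as follows, unless noted: active = compounds whose cell count with miR-34 switched on is under 0.7 times the count with it off; inactive = the rest.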

Turning to `CCn1ncc(NC(=O)Cn2nc(C)c(-c3ccc(-n4cccn4)cc3)c2C)n1`, the fold change in test [1] (setting [4]) is 0.87 (inactive); in test [1] (setting [5]), 1.42. Moreover, the cell count in test [1] (setting [6]) worked out at 4370; in test [1] (setting [7]), 5020. Moreover, the z-score was -1.09 (inactive) in test [2] (setting [8]), 1.3 in test [2] (setting [9]) and -0.54 (inactive) in test [3].
Take `CC(C)(N)c1cn(C2CCN(c3nc(N)nc4nc[nH]c34)CC2)nn1`: the fold change was 0.945 (inactive) in test [1] (setting [4]) and 0.882 in test [1] (setting [5]). In addition, the cell count worked out at 9180 in test [1] (setting [6]) and 9720 in test [1] (setting [7]). Further, the results for the z-score in test [2] (setting [8]), in test [2] (setting [9]) and in test [3] were 1.11 (inactive), -0.203 and -0.545 (inactive), respectively.
Regarding `O=C(Nc1n[nH]c(Cc2ccccc2)n1)N1CCN(c2ncccn2)CC1`, the values for the fold change in test [1] (setting [4]) and in test [1] (setting [5]) were 0.879 (inactive) and 0.976, respectively. The cell count turned out to be 8590 in test [1] (setting [6]) and 9760 in test [1] (setting [7]). Further, the z-score in test [2] (setting [8]) is -0.0698; in test [2] (setting [9]), 4; in test [3], 0.005 (inactive).
As for `CC(=O)[C@]1(O)Cc2c(O)c3c(c(O)c2C(OC2CC(N)C(O)C(C)O2)C1)C(=O)c1ccccc1C3=O` (stereo partly specified), the fold change was 0.995 (inactive) and 0.89 (inactive) in test [1] (setting [4]); 0.907 and 1.04 in test [1] (setting [5]). In addition, the cell count in test [1] (setting [6]) is 734 and 2090; in test [1] (setting [7]), 738 and 2350. Also, the results for the z-score in test [2] (setting [8]), in test [2] (setting [9]) and in test [3] were 2.4 (active), -0.525 and -1.88 (inactive), respectively.
Take `CCn1ncc2[nH]c(-c3c(OC(C)C)ccc4ccccc34)nc21`: the fold change in test [1] (setting [4]) is 0.906 (inactive); in test [1] (setting [5]), 1.3. The cell count in test [1] (setting [6]) was 7700; in test [1] (setting [7]) it was 8510. Besides, the z-score in test [2] (setting [8]) is -0.33 (inactive); in test [2] (setting [9]) it was -0.482; in test [3], 0.5 (inactive).
As for `COc1ccc(CC(N)=O)cc1`, the figures for the fold change in test [1] (setting [4]) and in test [1] (setting [5]) were 0.918 (inactive) and 0.564, respectively. The cell count is 8020 in test [1] (setting [6]) and 8730 in test [1] (setting [7]). Besides, the values for the z-score in test [2] (setting [8]), in test [2] (setting [9]) and in test [3] were 0.385 (inactive), 0.663 and -0.175 (inactive), respectively.
For the compound `c1ccc(-c2noc(-c3cccc4cccnc34)n2)nc1`, the fold change is 0.892 (inactive) in test [1] (setting [4]) and 1.13 in test [1] (setting [5]). Further, the cell count in test [1] (setting [6]) came to 7790; in test [1] (setting [7]), 8740. The z-score in test [2] (setting [8]) is -0.283 (inactive); in test [2] (setting [9]), 1.05; in test [3] it was 0.93 (inactive).
With `CCc1ccc(-c2nn(CC(=O)Nc3cnn(C)n3)c3ccccc23)cc1`, the fold change is 0.895 (inactive) in test [1] (setting [4]) and 1.48 in test [1] (setting [5]). In addition, the values for the cell count in test [1] (setting [6]) and in test [1] (setting [7]) were 6460 and 7220, respectively. Moreover, the z-score in test [2] (setting [8]) is -0.0449 (inactive); in test [2] (setting [9]), -0.314; in test [3] it was 1.09 (inactive).
On to `NCc1ccc(-c2cccs2)cc1`, for which the fold change in test [1] (setting [4]) is 0.89 (inactive); in test [1] (setting [5]), 0.746. Also, the cell count in test [1] (setting [6]) turned out to be 8580; in test [1] (setting [7]), 9650. For the same compound, the z-score in test [2] (setting [8]) was -0.349 (inactive); in test [2] (setting [9]) it was -0.59; in test [3] it was 0.51 (inactive).
Take `Cc1cc2nc3[nH]c(=O)[nH]c(=O)c3nc2cc1C`: the results for the fold change in test [1] (setting [4]) and in test [1] (setting [5]) were 0.917 (inactive) and 0.188, respectively. Also, the cell count in test [1] (setting [6]) turned out to be 7820; in test [1] (setting [7]), 8530. Besides, the z-score in test [2] (setting [8]) was 1.63 (inactive); in test [2] (setting [9]) it was 0.292; in test [3], 0.825 (inactive).
For `OCC(O)COc1ccc(Cl)cc1` (stereo unspecified), the fold change in test [1] (setting [4]) was 0.886 (inactive); in test [1] (setting [5]), 0.44. Besides, the results for the cell count in test [1] (setting [6]) and in test [1] (setting [7]) were 8700 and 9820, respectively. Further, the figures for the z-score in test [2] (setting [8]), in test [2] (setting [9]) and in test [3] were 0.325 (inactive), 0.457 and 0.62 (inactive), respectively.
For the compound `O=C(CC1=CCCCC1)NCc1ccon1`, the figures for the fold change in test [1] (setting [4]) and in test [1] (setting [5]) were 0.939 (inactive) and 1.22, respectively. Besides, the cell count was determined as 9490 in test [1] (setting [6]) and 10100 in test [1] (setting [7]). In addition, the z-score in test [2] (setting [8]) was 0.26 (inactive); in test [2] (setting [9]) it was -0.5; in test [3], -0.49 (inactive).
In the case of `CN(C)c1ccc(C(=O)O)cc1`, the results for the fold change in test [1] (setting [4]) and in test [1] (setting [5]) were 0.927 (inactive) and 0.253, respectively. Besides, the cell count was 8940 in test [1] (setting [6]) and 9650 in test [1] (setting [7]). Further, the z-score in test [2] (setting [8]) was -0.46 (inactive); in test [2] (setting [9]), 0.0916; in test [3], 0.71 (inactive).
`Cc1nn(C)cc1-c1ccnc(NC2CCOC(C)(C)C2)n1` (stereo unspecified): the results for the fold change in test [1] (setting [4]) and in test [1] (setting [5]) were 0.847 (inactive) and 2.06, respectively. The cell count in test [1] (setting [6]) was 8460; in test [1] (setting [7]) it was 9990. For the same compound, the z-score is -0.0523 (inactive) in test [2] (setting [8]), -0.494 in test [2] (setting [9]) and -0.56 (inactive) in test [3].
Regarding `CCOC(=O)c1c(C)nn(-c2ccc(N)cc2)c1C`, the fold change in test [1] (setting [4]) is 0.897 (inactive); in test [1] (setting [5]), 0.586. For the same compound, the figures for the cell count in test [1] (setting [6]) and in test [1] (setting [7]) were 8580 and 9570, respectively. Moreover, the results for the z-score in test [2] (setting [8]), in test [2] (setting [9]) and in test [3] were -0.251 (inactive), -0.884 and -0.7 (inactive), respectively.
Take `OCCCc1cn(CC2CCN(c3ncnc4nc[nH]c34)CC2)nn1`: the fold change in test [1] (setting [4]) was 0.959 (inactive); in test [1] (setting [5]), 1.9. Further, the values for the cell count in test [1] (setting [6]) and in test [1] (setting [7]) were 8820 and 9200, respectively. In addition, the z-score is 0.238 (inactive) in test [2] (setting [8]), -0.383 in test [2] (setting [9]) and -0.565 (inactive) in test [3].
For the compound `CC(=O)NC(CCCN=C(N)N)C(=O)O` (stereo unspecified), the fold change was 0.897 (inactive) in test [1] (setting [4]) and 0.717 in test [1] (setting [5]). The cell count is 8640 in test [1] (setting [6]) and 9630 in test [1] (setting [7]). The z-score in test [2] (setting [8]) is -1.33 (inactive); in test [2] (setting [9]), -0.192; in test [3] it was 0.785 (inactive).
Regarding `NS(=O)(=O)c1ccc(F)cc1`, the fold change in test [1] (setting [4]) was 0.896 (inactive); in test [1] (setting [5]), 0.251. In addition, the cell count in test [1] (setting [6]) was 9050; in test [1] (setting [7]), 10100. Also, the z-score in test [2] (setting [8]) is 0.294 (inactive); in test [2] (setting [9]), -0.158; in test [3], 0.18 (inactive).
With `O=C(O)c1ccc(-c2ccc([N+](=O)[O-])cc2Cl)o1`, the fold change in test [1] (setting [4]) is 0.876 (inactive); in test [1] (setting [5]), 0.203. Also, the values for the cell count in test [1] (setting [6]) and in test [1] (setting [7]) were 8260 and 9440, respectively. The z-score is 0.0167 (inactive) in test [2] (setting [8]), -0.308 in test [2] (setting [9]) and 0.255 (inactive) in test [3].
As for `CCCn1ncc(-c2ccnc(NC3CC(C)(C)NC(C)(C)C3)n2)c1C`, the figures for the fold change in test [1] (setting [4]) and in test [1] (setting [5]) were 0.919 (inactive) and 0.965, respectively. Besides, the values for the cell count in test [1] (setting [6]) and in test [1] (setting [7]) were 8450 and 9200, respectively. The z-score in test [2] (setting [8]) was 0.278 (inactive); in test [2] (setting [9]), 0.593; in test [3], 0.33 (inactive).
For the compound `c1ccc(CN2CCC(Nc3ncnc4sccc34)CC2)nc1`, the fold change in test [1] (setting [4]) is 0.895 (inactive); in test [1] (setting [5]), 1.42. For the same compound, the cell count in test [1] (setting [6]) was determined as 5240; in test [1] (setting [7]), 5860. Further, the z-score in test [2] (setting [8]) was -0.277 (inactive); in test [2] (setting [9]), -0.421; in test [3] it was -0.58 (inactive).
Regarding `Cc1ccc(S(=O)(=O)NCCCOC(=O)Nc2ccncc2)cc1`, the fold change in test [1] (setting [4]) was 0.881 (inactive); in test [1] (setting [5]), 0.547. The cell count in test [1] (setting [6]) was 7920; in test [1] (setting [7]), 8990. Moreover, the z-score in test [2] (setting [8]) was 0.675 (inactive); in test [2] (setting [9]) it was -0.0111; in test [3], -0.675 (inactive).
`CN1CCN(NC(=S)Nc2ccc(S(N)(=O)=O)cc2)CC1`: the fold change is 0.87 (inactive) in test [1] (setting [4]) and 0.82 in test [1] (setting [5]). For the same compound, the cell count in test [1] (setting [6]) stood at 8440; in test [1] (setting [7]) it was 9700. The z-score is -0.739 (inactive) in test [2] (setting [8]), 0.101 in test [2] (setting [9]) and 0.425 (inactive) in test [3].
